These results are taken from PubChem BioAssay (Tox21).

Assay [1] concerns the target Progesterone receptor (Homo sapiens) (UniProt P06401). The assay is described as follows: qHTS assay to identify small molecule agonists of the progesterone receptor (PR) signaling pathway (AID 1346784; calls by dose curve; note: nearly all actives have a fitted effect of over 30% in size). An outline of the steps: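 PR-UAS-bla HEK 293T cells (beta-lactamase reporter under UAS) in 2% charcoal-stripped FBS, dosed with 23 nL compound after 6 hr, incubated 16hr at 37C. LiveBLAzer B/G FRET substrate added, fluorescence read after 2 hours.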
For orientation: Quantitative high-throughput screening tests each substance at several concentrations.

Assay [2] has the same target. The experiment in a line: qHTS assay to identify small molecule antagonists of the progesterone receptor (PR) signaling pathway (AID 1346795; active = well fitted inhibition curve with a large enough effect in the signal ratio in the repeat runs, not every such curve was filed as active; the % refers to the signal ratio; note: potency is the fitted concentration of half-maximal effect). In outline:
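PR-UAS-bla HEK293T cells with beta-lactamase reporter under UAS control, in 2% charcoal-stripped FBS, treated with compounds plus 1 nM promegestone (R5020, final) for 16 hr at 37C. Read-out: FRET beta-lactamase substrate fluorescence after 2 hr at room temperature.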

Assay [3] can be described thus: qHTS assay to identify small molecule antagonists of the progesterone receptor (PR) signaling pathway - cell viability counter screen (AID 1346798). Note: series mostly up to about 92 µM; nearly all actives have a fitted effect of over 50% in size. In outline: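 PR-UAS-bla HEK293T cells, 3,000/well in 2% charcoal-stripped FBS medium, dosed with compounds plus R5020 agonist and incubated 16 h at 37C. Viability then measured in the same wells by CellTiter-Glo luminescence after 30 min at RT.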

The nature of assay [4]: qHTS assay to identify small molecule agonists of the progesterone receptor (PR) signaling pathway - cell viability counter screen (AID 1346799; calls by dose curve; note: nearly all actives have a fitted effect of over 45% in size). In outline: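 Counter screen in the PR-UAS-bla HEK293T wells (2% charcoal-stripped FBS, 16 h compound exposure at 37 C) after the bla read. CellTiter-Glo added, 30 min at room temperature, luminescence read as cell viability.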

The nature of assay [5]: qHTS assay to identify small molecule antagonists of the TGF-beta/Smad signaling pathway - cell viability counter screen (AID 1346824). Note: nearly all actives have a fitted effect of over 50% in size. An outline of the steps: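 Cytotoxicity counter-screen run in the same wells as the beta-lactamase Smad reporter read: CellTiter-Glo luminescence after 30 min at room temperature. HEK 293T SBE-bla cells had 5 hr compound exposure at 37 C with TGF-beta1 (0.25 ng/mL stock).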

Assay [6] can be described thus: qHTS assay to identify small molecule agonists of the TGF-beta/Smad signaling pathway (AID 1346859; active = well fitted activation curve with a large enough effect in the signal ratio in the repeat runs, not every such curve was filed as active; the % refers to the signal ratio; note: series mostly up to about 77 µM). An outline of the steps:
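SBE-bla HEK293T cells plated overnight, then compound exposure for 5 h at 37 C. Beta-lactamase reporter read with LiveBLAzer B/G FRET substrate after 2 h at room temperature, fluorescence at 405 nm excitation, 460/530 nm emission.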

Assay [7] concerns the target Thyrotropin-releasing hormone receptor (Homo sapiens) (UniProt P34981). The assay is described as follows: qHTS assay to identify small molecule antagonists of the thyrotropin-releasing hormone receptor (TRHR) signaling pathway (AID 1346877; active = well fitted inhibition curve with a large enough effect in the repeat runs, not every such curve was filed as active; note: series mostly up to about 51 µM). In outline: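 Antagonism is measured as suppression of the calcium response to 1 nM TRH in TRHR-HEK293 cells that have been dye-loaded for 2 h at 37 °C after overnight plating. Each compound is tested at 15 concentrations in triplicate.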

Assay [8] shares this target. The assay is described as follows: qHTS assay to identify small molecule agonists of the thyrotropin-releasing hormone receptor (TRHR) signaling pathway (AID 1346891; calls by dose curve; note: series mostly up to about 58 µM). In outline:
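HEK293 cells expressing TRHR plated 18 h at 37 C/5% CO2, calcium dye-loaded 2 h at 37 C, then compound added (agonist mode); kinetic calcium fluorescence read 3 min at 1 s intervals; 15 concentrations in triplicate.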

The nature of assay [9]: Human pregnane X receptor (PXR) small molecule agonists, qHTS cell viability counter screen (AID 1346977). Note: nearly all actives have a fitted effect of over 50% in size. In outline:
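PXR-Luc HepG2 cells (2,000/well, 5% charcoal-stripped FBS) preincubated 5 hr, then exposed to compounds 24 hr at 37 C. Viability read in the same wells by CellTiter-Fluor fluorescence, reagent added at 23 hr, 1 hr incubation.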

Assay [10] in a line: Caspase-3/7 induction in HepG2 cells by small molecules, qHTS assay (AID 1346978). Note: nearly all actives have a fitted effect of over 15% in size. In outline: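 Caspase-3/7 induction was measured by Caspase-Glo 3/7 luminescence (30 min, room temperature) after a 17 hr compound exposure of wild-type HepG2 cells seeded at 2,000 per well and pre-incubated 5 hr.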
Assay [11] in a line: Caspase-3/7 induction in CHO-K1 cells by small molecules, qHTS cell viability counter screen (AID 1346979). Note: nearly all actives have a fitted effect of over 35% in size. Note: potency is the fitted concentration of half-maximal effect. In outline:
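Wild-type CHO-K1 cells (1,500/well) treated with compound after 5 h plating; after 16 h at 37C, viability read as CellTiter-Fluor fluorescence following 1 h reagent incubation, in the same wells as the caspase read.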

Assay [12] is described as follows: Caspase-3/7 induction in CHO-K1 cells by small molecules, qHTS assay (AID 1346980). Note: nearly all actives have a fitted effect of over 15% in size. An outline of the steps: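 Luminescent Caspase-Glo 3/7 read (30min, room temperature) quantified apoptosis induction. Cells were wild-type CHO-K1, treated with compound for 17hr at 37 C and 5% CO2.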
The nature of assay [13]: Caspase-3/7 induction in HepG2 cells by small molecules, qHTS cell viability counter screen (AID 1346981). Note: series mostly up to about 92 µM; nearly all actives have a fitted effect of over 30% in size. An outline of the steps: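 Cell viability is measured as a cytotoxicity counter screen alongside the Caspase-Glo 3/7 readout in identical wells. Wild-type HepG2 cells are treated with test compounds for 16 hr at 37 C before CellTiter-Fluor addition and a 1-hr incubation.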

In assay [14] the target is Nuclear receptor subfamily 1 group I member 2 (Homo sapiens) (UniProt O75469). The experiment in a line: Human pregnane X receptor (PXR) small molecule agonists, qHTS assay (AID 1346982). Note: nearly all actives have a fitted effect of over 35% in size. Note: potency is the fitted concentration of half-maximal effect. In outline: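 Cells: HepG2 stably carrying PXR-Luc. Medium held 5% charcoal-stripped FBS. Compounds in DMSO added after 5 hr plating, incubated 24 hr, then luminescence quantified with ONE-Glo.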
Sequence of Nuclear receptor subfamily 1 group I member 2 (Homo sapiens) (O75469 whole entry, looked up): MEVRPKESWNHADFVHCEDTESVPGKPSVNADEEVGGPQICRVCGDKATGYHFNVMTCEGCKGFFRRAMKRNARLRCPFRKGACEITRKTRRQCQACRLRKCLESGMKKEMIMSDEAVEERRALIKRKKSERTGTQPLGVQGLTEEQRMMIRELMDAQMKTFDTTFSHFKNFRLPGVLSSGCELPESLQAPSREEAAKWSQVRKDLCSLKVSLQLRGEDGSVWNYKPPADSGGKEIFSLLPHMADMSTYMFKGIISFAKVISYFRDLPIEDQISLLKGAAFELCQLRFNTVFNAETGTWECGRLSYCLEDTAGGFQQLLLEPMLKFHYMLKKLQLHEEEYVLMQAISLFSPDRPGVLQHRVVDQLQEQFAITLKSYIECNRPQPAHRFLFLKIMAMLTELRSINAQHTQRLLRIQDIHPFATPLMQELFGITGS

Assay [15] concerns the target Nuclear receptor subfamily 1 group I member 2 (Rattus norvegicus) (UniProt Q9R1A7). The experiment in a line: Rat pregnane X receptor (rPXR) activation by small molecules, qHTS assay (AID 1346983). Note: nearly all actives have a fitted effect of over 20% in size. The conditions noted are these: rPXR luciferase reporter cells, One-Glo luminescence, 24 h; stronger effect = higher value. In outline: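 Luminescent readout (One-Glo luciferase, 30 min room temperature) followed 24 hr compound treatment at 37 C of rPXR cells plated 2,000 per well and preincubated 5hr; qHTS format with compounds delivered in DMSO.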

Assay [16] deals with Nuclear receptor subfamily 1 group I member 2 (Homo sapiens) (UniProt O75469). The assay is described as follows: Human pregnane X receptor (PXR) activation by small molecules, qHTS assay (AID 1346985). Note: nearly all actives have a fitted effect of over 40% in size. In outline: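 DPX-2 cells (HepG2 co-transfected with a PXR response element and a CYP3A4-promoter luciferase construct) were seeded at 2,000 per well, rested 5 hr at 37C, then exposed to DMSO-dissolved compounds for 24 hr. Activation was read as luciferase luminescence.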

Assay [17] concerns the target Cytochrome P450 2D6 (Homo sapiens) (UniProt P10635). The experiment in a line: Cytochrome P450 Family 2 Subfamily D Member 6 (CYP2D6) small molecule antagonists: luciferase reporter qHTS assay (AID 1671196). Note: nearly all actives have a fitted effect of over 50% in size. Note: potency is the fitted concentration of half-maximal effect. In outline: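 Enzyme and proluciferin substrate were first combined with test chemical for 10 min at room temperature. Adding NADPH regeneration solution started a 1 h reaction, stopped with luciferin detection reagent and read by luminescence 20 min later.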
(In a reporter assay the amount or activity of a reporter protein is the signal.)

Assay [18] addresses Cytochrome P450 2C19 (Homo sapiens) (UniProt P33261). The assay is described as follows: Cytochrome P450 Family 2 Subfamily C Member 19 (CYP2C19) small molecule antagonists: luciferase reporter qHTS assay (AID 1671197). Note: nearly all actives have a fitted effect of over 65% in size. Note: potency is the fitted concentration of half-maximal effect. An outline of the steps:
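Quantitative high-throughput screen of the Tox21 library using CYP2C19 with proluciferin substrate. Reaction: NADPH regeneration, 37C, 1 h, after 10 min compound preincubation at room temperature. Readout: luminescence.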

The nature of assay [19]: qHTS assay to identify small molecule agonists of the TGF-beta/Smad signaling pathway - cell viability counter screen (AID 1346829). Note: top concentration of the series differs between compounds; nearly all actives have a fitted effect of over 45% in size. In outline: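 Same-well cytotoxicity: CellTiter-Glo added after the 2 hr room-temperature beta-lactamase substrate step, luminescence measured 30 min later; cells had 5 hr of compound at 37 C.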

Values joined by “and” are separate entries in the source; they are usually repeats but may differ in a detail not shown here. Identical values can stand only once. Results filed as inconclusive are left out. More than one record can exist for a structure, and the calls need not agree. Active and inactive are the calls of the source. Unless noted, calls come from the whole dose curve; as a rule, active = well fitted curve in the direction sought with a large enough effect in the repeat runs; inconclusive = weak or mixed curves; inactive = no such curve, though single readings can be large; an effect the other way counts as inactive or inconclusive.
% is set by controls: 0 for no effect and ±100 for the full control effect.

Sequence of Cytochrome P450 2C19 (Homo sapiens) (P33261 whole entry, looked up): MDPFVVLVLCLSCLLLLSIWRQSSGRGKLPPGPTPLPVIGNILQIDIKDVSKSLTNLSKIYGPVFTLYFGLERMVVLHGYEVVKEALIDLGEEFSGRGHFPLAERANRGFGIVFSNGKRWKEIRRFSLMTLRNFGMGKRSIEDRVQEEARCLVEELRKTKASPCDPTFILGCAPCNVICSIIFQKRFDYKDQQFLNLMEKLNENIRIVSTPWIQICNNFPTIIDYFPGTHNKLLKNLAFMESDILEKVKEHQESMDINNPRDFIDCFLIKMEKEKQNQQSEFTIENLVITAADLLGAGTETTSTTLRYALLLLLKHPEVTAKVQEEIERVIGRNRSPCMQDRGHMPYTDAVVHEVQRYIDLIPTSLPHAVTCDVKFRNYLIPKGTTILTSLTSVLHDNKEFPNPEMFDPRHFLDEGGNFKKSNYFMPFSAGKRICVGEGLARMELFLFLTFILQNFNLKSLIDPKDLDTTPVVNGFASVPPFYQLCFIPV
Sequence of Progesterone receptor (Homo sapiens) (P06401 whole entry, looked up): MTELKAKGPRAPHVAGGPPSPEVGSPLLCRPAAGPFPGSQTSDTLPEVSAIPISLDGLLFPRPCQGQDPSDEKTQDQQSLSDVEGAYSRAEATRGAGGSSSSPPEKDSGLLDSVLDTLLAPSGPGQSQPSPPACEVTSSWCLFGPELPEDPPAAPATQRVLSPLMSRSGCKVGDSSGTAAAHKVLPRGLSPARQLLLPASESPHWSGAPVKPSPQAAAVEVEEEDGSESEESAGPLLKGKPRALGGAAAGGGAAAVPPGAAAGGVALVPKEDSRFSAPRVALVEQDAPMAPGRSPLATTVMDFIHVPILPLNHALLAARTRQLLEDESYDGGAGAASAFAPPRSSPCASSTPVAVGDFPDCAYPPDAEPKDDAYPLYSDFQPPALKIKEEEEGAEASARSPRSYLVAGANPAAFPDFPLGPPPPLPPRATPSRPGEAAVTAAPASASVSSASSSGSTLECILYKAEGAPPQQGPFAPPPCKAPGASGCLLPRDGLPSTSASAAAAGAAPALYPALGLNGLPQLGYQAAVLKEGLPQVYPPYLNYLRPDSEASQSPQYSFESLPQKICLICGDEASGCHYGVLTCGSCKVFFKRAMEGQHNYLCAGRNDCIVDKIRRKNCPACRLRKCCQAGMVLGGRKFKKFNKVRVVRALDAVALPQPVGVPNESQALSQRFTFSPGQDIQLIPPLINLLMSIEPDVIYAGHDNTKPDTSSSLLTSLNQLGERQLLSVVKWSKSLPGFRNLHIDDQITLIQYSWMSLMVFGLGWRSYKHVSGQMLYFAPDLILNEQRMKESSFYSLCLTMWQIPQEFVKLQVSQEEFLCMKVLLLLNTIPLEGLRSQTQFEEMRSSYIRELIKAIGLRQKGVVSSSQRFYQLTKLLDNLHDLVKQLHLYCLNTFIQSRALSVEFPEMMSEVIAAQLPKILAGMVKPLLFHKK
Sequence of Thyrotropin-releasing hormone receptor (Homo sapiens) (P34981 whole entry, looked up): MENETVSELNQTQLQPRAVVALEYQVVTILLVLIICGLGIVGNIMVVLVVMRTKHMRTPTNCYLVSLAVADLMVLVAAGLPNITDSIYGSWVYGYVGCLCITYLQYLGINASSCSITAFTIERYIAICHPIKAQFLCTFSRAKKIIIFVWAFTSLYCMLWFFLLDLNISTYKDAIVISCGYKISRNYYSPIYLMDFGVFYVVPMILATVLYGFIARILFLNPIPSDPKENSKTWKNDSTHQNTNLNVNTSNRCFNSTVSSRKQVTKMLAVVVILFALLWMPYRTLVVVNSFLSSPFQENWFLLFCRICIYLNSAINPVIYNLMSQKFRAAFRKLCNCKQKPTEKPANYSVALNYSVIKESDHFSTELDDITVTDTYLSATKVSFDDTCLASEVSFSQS
Sequence of Cytochrome P450 2D6 (Homo sapiens) (P10635 whole entry, looked up): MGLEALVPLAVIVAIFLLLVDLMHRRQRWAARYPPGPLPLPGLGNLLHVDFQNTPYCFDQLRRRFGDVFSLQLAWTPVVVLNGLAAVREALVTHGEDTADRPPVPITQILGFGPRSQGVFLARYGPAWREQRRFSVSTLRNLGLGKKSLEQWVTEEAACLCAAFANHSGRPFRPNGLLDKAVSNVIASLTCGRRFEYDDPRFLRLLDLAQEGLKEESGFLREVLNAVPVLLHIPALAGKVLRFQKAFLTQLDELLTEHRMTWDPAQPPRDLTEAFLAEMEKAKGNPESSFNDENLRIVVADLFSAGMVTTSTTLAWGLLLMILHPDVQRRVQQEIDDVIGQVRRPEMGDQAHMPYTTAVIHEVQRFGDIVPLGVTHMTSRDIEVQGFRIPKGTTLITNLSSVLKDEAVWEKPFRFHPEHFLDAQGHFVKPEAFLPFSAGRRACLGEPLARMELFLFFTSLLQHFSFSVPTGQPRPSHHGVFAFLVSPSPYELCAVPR
Sequence of Nuclear receptor subfamily 1 group I member 2 (Rattus norvegicus) (Q9R1A7 whole entry, looked up): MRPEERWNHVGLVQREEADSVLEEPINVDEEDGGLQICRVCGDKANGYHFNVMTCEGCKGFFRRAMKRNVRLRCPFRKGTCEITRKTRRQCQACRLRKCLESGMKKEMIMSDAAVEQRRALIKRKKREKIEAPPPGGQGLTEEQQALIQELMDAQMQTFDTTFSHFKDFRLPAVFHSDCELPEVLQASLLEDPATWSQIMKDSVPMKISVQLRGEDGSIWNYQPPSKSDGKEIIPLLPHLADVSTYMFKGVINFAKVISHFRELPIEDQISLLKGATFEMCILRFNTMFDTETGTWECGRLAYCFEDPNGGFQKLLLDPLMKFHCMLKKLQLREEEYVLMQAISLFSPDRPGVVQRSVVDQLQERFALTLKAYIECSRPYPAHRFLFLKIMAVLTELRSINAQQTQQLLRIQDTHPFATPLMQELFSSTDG

As to `OC[C@H]1O[C@@H](Oc2ccc(O)cc2)[C@H](O)[C@@H](O)[C@@H]1O`, the Potency result in assay [1], in assay [2], in assay [3], in assay [4], in [5] and in assay [6] was “inactive” each time. In addition, the Potency entry in assay [7], in [9], in assay [10], in assay [11], in assay [12] and in [13] was “inactive” each time. In addition, the Potency entry in [14], in assay [17] and in assay [18] was “inactive” each time. For the same molecule, the molecule was classed as inactive in [8] and in [16]. Also, the max activation in assay [15] was -0.143% (inactive).
`COc1c2ccoc2cc2oc(=O)ccc12`: the Potency result in assay [1], in assay [3], in [4], in assay [5], in [19] and in [6] was “inactive” each time. Further, the Potency result in assay [7], in assay [10], in assay [11], in [12] and in assay [13] was “inactive” in each case. The Potency in assay [2] is 15.7 µM (active); in assay [14] it was 55.7 µM (active) and 21.7 µM (active); in assay [17] it was 4.08 µM (active) and inactive; in assay [18], 5.77 µM (active) and 8.94 µM (active). The molecule was called inactive in assay [8].
For `CCCCCCCCO`, the Potency result in [1], in assay [2], in assay [3], in assay [4], in [5] and in assay [19] was “inactive” throughout. The Potency result in assay [6], in [10], in [11], in assay [12], in assay [13] and in assay [14] was “inactive” throughout. The Potency result in assay [17] and in assay [18] was “inactive” throughout.
Consider `Clc1cccc(Cl)c1NC1=NCCN1`, for which the Potency entry in assay [1], in [2], in [3], in assay [4], in assay [5] and in assay [19] was “inactive” throughout. Moreover, the Potency result in assay [6], in assay [9], in assay [10], in [11], in assay [12] and in assay [13] was “inactive” each time.
Regarding `NC(=O)NC(N)=O`, the Potency result in assay [1], in assay [2], in assay [3], in assay [4], in [5] and in assay [6] was “inactive” in each case. Besides, the Potency entry in assay [7], in [9], in assay [10], in assay [11], in [12] and in assay [13] was “inactive” throughout. In addition, the Potency entry in assay [14], in [17] and in [18] was “inactive” throughout. The molecule was classed as inactive in assay [8].
`C=CC(C)(C)C`: the Potency entry in [1], in assay [2], in [3], in assay [4], in [5] and in [19] was “inactive” throughout. The Potency result in assay [6], in assay [9], in [10], in assay [11], in [12] and in assay [13] was “inactive” each time. The Potency entry in assay [14], in assay [17] and in assay [18] was “inactive” each time.
Turning to `CS(=O)(=O)c1ccc(Cl)cc1`, the Potency result in assay [1], in [2], in assay [3], in assay [4], in assay [5] and in assay [19] was “inactive” throughout. The Potency result in assay [6], in assay [9], in [10], in assay [11], in assay [12] and in [13] was “inactive” each time. Moreover, the Potency entry in assay [14], in assay [17] and in [18] was “inactive” throughout.
On to `O=C1OC(=O)c2c(Cl)c(Cl)c(Cl)c(Cl)c21`, for which the Potency entry in assay [1], in assay [2], in assay [3], in assay [4], in assay [5] and in assay [6] was “inactive” throughout. In addition, the Potency entry in [7], in [9], in [10], in [11], in [12] and in assay [13] was “inactive” each time. Moreover, the Potency entry in [14] and in assay [17] was “inactive” each time. Also, in [8], the molecule was called inactive.
With `OCCOCCOCCOCCOCCO`, the Potency entry in assay [1], in assay [2], in assay [3], in assay [4], in assay [5] and in [6] was “inactive” throughout. Further, the Potency entry in [7], in assay [9], in assay [10], in assay [12] and in assay [13] was “inactive” each time. Further, in assay [8], the call was inactive. The Potency in [11] was 15.7 µM (active) and inactive.
